OTUD3 block = human OTUD3 deubiquitinase inhibition | Q5T2D3 | purified OTUD3, Ub-rhodamine fluorescence, 2 h | inhibition, % at 25 µM | 47,000 tested, 0.7% active
Target sequence (Q5T2D3 whole entry, looked up): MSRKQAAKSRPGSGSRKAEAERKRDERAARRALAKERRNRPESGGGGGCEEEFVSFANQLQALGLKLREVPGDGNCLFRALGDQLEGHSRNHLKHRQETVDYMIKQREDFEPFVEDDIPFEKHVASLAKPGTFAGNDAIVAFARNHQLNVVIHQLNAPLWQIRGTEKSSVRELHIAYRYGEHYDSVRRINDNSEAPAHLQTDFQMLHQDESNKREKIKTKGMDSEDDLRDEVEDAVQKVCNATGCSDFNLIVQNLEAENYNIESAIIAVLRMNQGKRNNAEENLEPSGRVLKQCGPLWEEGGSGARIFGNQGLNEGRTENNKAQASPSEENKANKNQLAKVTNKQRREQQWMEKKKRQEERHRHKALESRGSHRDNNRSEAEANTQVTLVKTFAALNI
USP28 inh = blocks human USP28 ubiquitin-rhodamine cleavage; Q96RU2; purified USP28, Ub-rhodamine cleavage fluorescence, 30 min; inhibition, % at 25 µM; 47,000 tested, 3% active; AID 1645857
Numbers without * were called inactive. Most compounds without a hit are left out; they make up all but 3.4% or so of the library. Rule as the data show it: active = inhibition above about 30%; inactive = the rest.

SMILES	OTUD3 block	USP28 inh
CC(NC(=O)c1cccnc1)c1nc2ccccc2[nH]1 (stereo unspecified)	5.1	3.1
Cn1cc(-c2ccncc2)cc1C(=O)NC1CCN(Cc2ccccc2)CC1	9.4	10.3
COc1ccc(C2Sc3ccccc3NC3=C2C(=O)c2ccccc23)c(OC)c1 (stereo unspecified)	9.8	4.4
Cc1ccccc1Cn1cc(SCC(=O)Nc2ccc(F)cc2)c2ccccc21	-5.9	1.4
CCOc1ccc(CCNC(=O)c2cc3c(s2)CS(=O)(=O)C3)cc1OCC	2.2	39.4*
Cn1ccc2c(cc(C(=O)NC3CCN(Cc4ccccc4)CC3)n2C)c1=O	2.8	31.7*
CC1(C)c2ccc3c(c2C(=O)C2OC21)C(O)OC3=O (stereo unspecified)	-5.9	-3.5
O=C(Nc1ccc2c(c1)OCO2)c1ccc(N2CCCC2=O)cc1	10.5	12.0
CCOC(=O)c1csc(NC(=O)c2ccccc2Br)n1	-9.8	41.4*
O=C(Nc1ccc2c(c1)OCCO2)c1cnc(N2CCOCC2)nc1	-3.2	42.4*
O=C(Cc1noc(-c2ccc(F)cc2)n1)Nc1ccccc1	-41.3	-44.5
Cc1ccc(NC(=O)C2CCC(CNS(=O)(=O)c3ccc4c(c3)C(C)(C)C(=O)N4C)CC2)cc1C (stereo unspecified)	-15.1	13.1
O=C(NCc1ccc(F)cc1F)c1c(O)c2cnn(-c3ccc(F)cc3)c2[nH]c1=O	-171.4	-228.8
C[C@H](NC(=O)Cc1ccccc1F)c1nc2cc(-c3ccccc3F)ncn2n1	35.8*	37.3*
CS(=O)(=O)c1cccc(N2CCN(CC3CC3)C2=O)c1	6.5	32.9*
O=C(NC1CCN(c2ccc(F)cc2)C1=O)C1CCCCC1 (stereo unspecified)	-6.8	-10.8
FC(F)(F)c1cc(C(F)(F)F)c2ccc(N3CCC4(CC3)OCCO4)nc2n1	2.1	-0.7
CCN1CC[C@@]2(C(=O)Nc3cccnc3)CCN(S(=O)(=O)c3cccc(F)c3)CC[C@@H]12	20.9	19.3
Cn1ccc2c(cc(C(=O)NCc3ccc(F)c(Cl)c3)n2C)c1=O	-3.0	-4.4
COc1cc([N+](=O)[O-])ccc1NC(=O)COC(=O)Cc1c[nH]c2ccccc12	-6.9	-10.0
COc1ccc(-c2ccc(OCCNS(=O)(=O)N(C)C)nn2)cc1	16.2	11.7
O=C(Nc1cccc(F)c1)c1ccc(N2CCCCS2(=O)=O)cc1Cl	12.0	33.3*
O=S(=O)(c1ccc2c(c1)OCCCO2)N1CCN(Cc2nc3ccccc3s2)CC1	-7.9	-13.6
CCC[C@H]1O[C@@H]2CC(=O)O[C@@H]2C2=C1C(=O)c1c(O)cccc1C2=O	51.5*	54.1*
Cc1c2c(nc3ccccc13)-c1ccccc1CC2	7.0	55.2*
SMILES	OTUD3 block	USP28 inh
Cc1sc(NC(=O)/C=C/c2ccco2)nc1-c1ccccc1	3.2	54.3*
O=[N+]([O-])c1cccc(-c2nnc(Cc3cc(F)cc(F)c3)o2)c1	0.0	15.3
Fc1ccccc1Cc1nc(-c2ccc3nncn3c2)no1	0.0	52.5*
CCc1ccc(NC(=O)N2CCC3(CC2)OC(C(=O)N(CC)CC)Cn2ccnc23)cc1 (stereo unspecified)	8.3	0.7
C=C1C(=O)O[C@@H]2C(=O)O[C@@H](CCCCCCCC)[C@H]12	-2.1	-2.3
N=c1sccn1CC(=O)Nc1ccc(Oc2ccccc2)cc1	4.5	37.1*
O=C(CCC(=O)N1CCC(C(=O)N2CCCCC2)CC1)Nc1ccc(Oc2ccccc2)cc1	-4.0	5.9
CC(C)c1ccc(NC(=O)c2cc3ncc(Br)cn3n2)cc1	-3.6	-15.5
CC(=O)Nc1ccc(SCc2nnc(-c3ccccc3)o2)cc1	-4.8	44.6*
COc1ccc2c(c1)c1ncn(CCC3=CCCCC3)c(=O)c1n2C	15.6	47.4*
Cc1noc2ncnc(NC3CCCCC3)c12	12.5	3.6
COc1ccc(CNC(=O)CN2C(=O)C3CCCC3=Nc3ccccc32)cc1 (stereo unspecified)	25.0	13.8
COc1ccc(C(=O)Nc2cccc(C(=O)OCC(=O)c3ccc(Br)cc3)c2)cc1OC	2.6	-0.1
Cn1c(SCC(=O)Nc2ccc3c(c2)OCCO3)nnc1-c1ccncc1	21.3	38.5*
COc1cccc(-c2cc(C(=O)Nc3ccccc3)[nH]n2)c1	9.6	21.6
Cc1c(OCc2nn[nH]n2)ccc2c1oc(=O)c1ccccc12	-1.4	-18.2
Cc1nc2c(-c3ccccc3)noc2c(=O)n1CC(=O)O	20.7	7.7
CC(C)Cc1nc2sc3c(SCc4ccc(Cl)cc4)ncnc3c2c2c1COC(C)(C)C2	20.1	13.0
Cc1cc(C)c(NC(=O)Cn2c(=O)n(CCC(=O)NCc3ccc4c(c3)OCO4)c(=O)c3sccc32)c(C)c1	33.9*	49.3*
CCCc1nc2sc3c(NCc4ccco4)ncnc3c2c2c1CCC2	-27.8	80.2*
CNc1cncc(C2CCCN2C(=O)c2cccc3ncccc23)n1 (stereo unspecified)	-15.2	-23.2
COC(=O)c1cn(CC(=O)NCCOc2ccc(Cl)cc2)c2ccccc12	14.7	12.7
O=C(COc1ccc(C(=O)c2ccccc2)cc1)Nc1cccnc1	-10.8	15.6
COc1c2n(c3ccccc13)[C@@]1(O)C(=O)N(C)C(=O)[C@@]1(O)c1c-2n(C)c2ccc(Cl)cc12	50.2*	41.8*
O=C(Nc1ccccc1)c1ccc(-c2ccc(N3CCCC3)nn2)cc1	13.0	21.5
SMILES	OTUD3 block	USP28 inh
O=C(NNS(=O)(=O)c1ccc(F)cc1)C1CCN(S(=O)(=O)c2ccccc2)CC1	7.3	31.0*
O=C(Cn1cc(S(=O)(=O)N2CCCC2)ccc1=O)N1CCCc2ccccc21	4.7	13.2
O=C(c1ccc2c(c1)OCCO2)N1CCC[C@@H](Cn2nnc(-c3ccncc3)n2)C1	-7.1	-2.6
CC(CCc1ccccc1)NC(=O)Cn1c(=O)c2cccn2c2ccccc21 (stereo unspecified)	21.1	14.9
COc1nccnc1NC1CCN(C(=O)c2ccc3cc[nH]c3c2)CC1	-10.0	-23.8
O=S(=O)(Nc1ccccc1F)c1ccc(N2CCCCS2(=O)=O)cc1	4.4	5.3
COc1ccc(NS(=O)(=O)c2ccc(Cl)c(NC(=O)CC(=O)c3ccc([N+](=O)[O-])cc3)c2)cc1	3.2	20.9
CSc1cccc(NC(=O)c2cc(-c3cccnc3)n[nH]2)c1	-0.5	53.3*
COc1cccc(/C=C/C(=O)Nc2ccc(C)c(Cl)c2)c1	16.2	64.8*
COc1ccccc1CNC(=O)c1[nH]nc2c1CCc1ccccc1-2	0.1	29.1
COc1cccc(NC(=O)C2Cn3ccnc3C3(CCN(C(C)=O)CC3)O2)c1 (stereo unspecified)	32.3*	-15.2
CCc1ccc(N(CC(=O)NC(C)(C)C)C(=O)CCC(=O)Nc2nccs2)cc1	1.8	-2.7
CCc1ccc(C(=O)COc2ncnc3sc(C)c(C)c23)cc1	-24.0	-10.4
CNC(=O)C1CN(C(=O)c2ccc(C#N)cc2)CC12CCCC2 (stereo unspecified)	-7.3	-18.7
C[C@@H](NC(=O)C1CCCCC1)c1nc2cc(-c3ccccc3F)ncn2n1	3.4	4.5

Bioassay records from PubChem BioAssay.
